Screening results (PubChem)
ALDH1A1 block: blocks purified human ALDH1A1 activity; P00352; Purified ALDH1A1, NADH fluorescence, propionaldehyde substrate; Potency, µM (titrated, usually from 75.3 µM), inactives show top-dose activity, negative = inhibition, usual class: inhibitors; actives 7.3% (n = 220,000); AID 1030; active = well fitted inhibition curve with a large enough effect, not every such curve was filed as active; inconclusive = small, poorly fitted or top-dose-only effect, or another doubt; inactive = no such curve, though single readings can be large or run the other way;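 also: potency is read from the fitted curve at half-maximal effect; plate controls were no enzyme wells and a reference inhibitor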
12-hLO inh: blocks human 12-lipoxygenase activity. P18054. purified 12-hLO, xylenol orange hydroperoxide absorbance. Potency, µM (highest dose often 57.1 µM), for the others: top-dose activity change, negative = inhibition, usual class: inhibitors. actives 0.12% (n = 150,000); also: potency is read from the fitted curve at half-maximal effect; nearly all actives have a fitted effect of over 55% in size
Target sequence (P18054 whole entry, looked up): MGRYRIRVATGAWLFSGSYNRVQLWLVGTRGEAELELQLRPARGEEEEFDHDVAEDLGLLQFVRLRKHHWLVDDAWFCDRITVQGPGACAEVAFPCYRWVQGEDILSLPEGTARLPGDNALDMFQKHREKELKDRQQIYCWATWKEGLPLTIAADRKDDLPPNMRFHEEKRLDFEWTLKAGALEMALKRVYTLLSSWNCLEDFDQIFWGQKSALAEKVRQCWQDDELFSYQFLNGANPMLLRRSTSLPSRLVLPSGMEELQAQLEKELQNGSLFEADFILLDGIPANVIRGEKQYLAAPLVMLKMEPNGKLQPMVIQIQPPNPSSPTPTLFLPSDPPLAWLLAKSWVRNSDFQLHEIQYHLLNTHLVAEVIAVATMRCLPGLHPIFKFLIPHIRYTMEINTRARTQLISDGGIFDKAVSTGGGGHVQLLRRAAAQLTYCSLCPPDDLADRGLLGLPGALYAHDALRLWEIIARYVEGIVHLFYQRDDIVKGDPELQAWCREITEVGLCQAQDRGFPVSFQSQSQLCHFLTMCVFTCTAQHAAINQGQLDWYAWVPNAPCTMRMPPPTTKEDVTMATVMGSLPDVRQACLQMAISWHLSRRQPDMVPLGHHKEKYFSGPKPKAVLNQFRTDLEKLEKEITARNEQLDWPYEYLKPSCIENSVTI
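Hydroperoxide output read as Fe(III)-xylenol orange absorbance, 573-to-405 nm ratio, after 30 min reaction with 40 uM arachidonic acid. Enzyme: 150 nM purified human 12hLO, 15 min compound preincubation; 25 mM Hepes pH 7.0, room temperature.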
NPSR antagonist: neuropeptide S receptor (human) antagonism, cAMP. Q6W5P4. CHO-NPSR cells, cAMP TR-FRET, antagonist mode. Potency, µM (top dose mostly 38.3 µM), without a hit: top-dose activity change, negative = inhibition, most hits filed as inhibitors. actives 1% (n = 220,000). AID 1461; also: potency is read from the fitted curve at half-maximal effect; nearly all actives have a fitted effect of over 50% in size
HPGD block: blocks human HPGD enzyme activity; purified HPGD, NADH fluorescence kinetic, PGE2 substrate; Potency, µM, for inactives: at the highest dose activity change, negative = inhibition, usual class: inhibitors; actives 4.3% (n = 150,000); P15428; active = well fitted inhibition curve with a large enough effect, not every such curve was filed as active; inconclusive = small, poorly fitted or top-dose-only effect, or another doubt; inactive = no such curve, though single readings can be large or run the other way; also: potency is read from the fitted curve at half-maximal effect
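NADH formation kinetics: reaction with 30 uM PGE2 and 1 mM NAD+ (final), 20 nM enzyme, Tris-HCl pH 8 with Tween 20, after 15 min compound preincubation at room temperature. Fluorescence change, last versus first of five reads.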
IMPase Li cell: membrane-permeable IMPase blocker, potentiated with lithium. CHO-M1 cells, IP1 TR-FRET (IP-One), carbachol + lithium. Potency, µM (highest dose often 59.4 µM), without a hit: at the top dose activity, negative = IMPase inhibition, most hits filed as inhibitors. actives 0.35% (n = 210,000). AID 1457;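 also: IP1 builds up when IMPase is blocked and the TR-FRET signal falls; potency is read from the fitted curve at half-maximal effect; plate controls were basal vehicle for no effect and high inhibitor control for full effect; nearly all actives have a fitted effect of over 50% in size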
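Lithium-sensitised IP1 accumulation assay; M1-expressing CHO cells treated 30 min at 37C with compound. Competitive antibody detection by time-resolved FRET followed a 10 min room-temperature lysis step.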
IMPase cell inh: cell-permeable inhibitors of inositol monophosphatase (IMPase); 120,000 tested, under 10 active; CHO-M1 cells, IP1 accumulation, HTRF TR-FRET ratio; inhibition (IP1 accumulation), % at 46.1 µM; P97697; active = well fitted curve in the direction sought with a large enough effect in the signal ratio, not every such curve was filed as active; inconclusive = small, poorly fitted or top-dose-only effect, or a change in a side signal; inactive = no such curve, though single readings can be large or run the other way; the % refers to the signal ratio;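 also: cells stimulated with carbachol in lithium chloride buffer; plate controls were DMSO basal wells for no effect and reference inhibitor wells for full effect; higher means more IMPase inhibition seen as more IP1 and lower FRET ratio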
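Measured: the HTRF emission ratio (665/620 nm) plus the 620 nm donor channel, each fitted to the Hill equation to give AC50. Cells were CHO-M1 given compounds up to 46 uM and a 30 min carbachol stimulation at 37C.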
Numbers without * were called inactive; ? = inconclusive; . = no result shown; [ ] = remark or other dose. An excerpt weighted towards active compounds, which were near 8.9% of everything screened. Unless noted, calls follow the shape of the dose curve; as a rule, active = well fitted curve in the direction sought with a large enough effect; inconclusive = small, poorly fitted or top-dose-only effect, or another doubt; inactive = no such curve, though single readings can be large; an effect the other way counts as inactive or inconclusive. Unless noted, % is scaled to controls: 0 for no effect and ±100 for the full control effect.

SMILES	ALDH1A1 block	12-hLO inh	NPSR antagonist	HPGD block	IMPase Li cell	IMPase cell inh
COC(=O)CSC1=C(C#N)C(c2ccc(C(C)C)cc2)CC(=O)N1 (stereo not drawn)	?	-4%	-12%[46.1 µM]	-5%	-6%[38.3 µM]	3
C=CCn1c(CC#N)nnc1N1CCOCC1	8.9µM*	-5%	-6%[46.1 µM]	-4%	22%[38.3 µM]	3
COc1ccc(CCNC(=O)c2cc(-c3ccco3)on2)cc1OC	-9%	.	1%	.	-5%	.
O=C(NC1CCCCC1)Sc1ccc(Cl)cc1	?	-9%	-9%[46.1 µM]	8.9µM*	33%[38.3 µM]	3
Cc1ccc(NC(=O)CSc2nc(C)c(Cc3ccccc3)c(=O)[nH]2)cc1	?	.	-18%	.	5%	1
C=CCn1c(-c2cccc(S(=O)(=O)N(CC)CC)c2)n[nH]c1=S	2.2µM*	.	-18%	.	-18%	.
CCCS(=O)(=O)c1nc(S(=O)(=O)c2ccc(C)cc2)c(N2CCCC2)s1	7.9µM*	1%	-11%[46.1 µM]	-17%	-1%[38.3 µM]	11
COc1ccc(/C=C(\C#N)C(=O)OCC(=O)NC(=O)NCCC(C)C)cc1	?	.	11%	.	2%	.
COc1ccccc1NC(=O)Nc1nn(C)c2cccc(OC)c12	?	.	38%	.	.	.
Cc1ccc2c(=O)c3ccccc3n(CCCN)c2c1C	-8%	2%[0.00818 µM]	.	?	35%	.
Clc1ccc(C[n+]2cc(-c3ccccc3)n3c2CCC3)cc1Cl	-7%	-1%	-2%	-8%	15%	8
Cc1cccc(C)c1N1CCN(C(=O)N2CCOCC2)CC1	11µM*	.	0%	.	18%	.
COCCn1c(=S)[nH]c2cc(C(=O)NC(C)C)ccc2c1=O	0.18µM*	-1%	?	-12%	?	2
CC(=O)NCCNc1ncnc2ccc(-c3ccoc3)cc12	?	.	.	.	4%	.
COc1ccc(CCNc2nnc(Sc3nnnn3-c3ccccc3)s2)cc1OC	18µM*	-3%	-12%[46.1 µM]	-7%	9%	9
COc1cccc(N=C2C(=O)N3CCCc4cccc2c43)c1	0.16µM*	-1%	5%	-11%	4%	.
CCOC(=O)C1=C(C)C(c2cccc(Oc3ccccc3)c2)NC(=S)N1 (stereo not drawn)	0.56µM*	?	-44%	-10%	15%	.
O=S(=O)(Nc1ccc2c(c1)OCO2)c1cccs1	5%	-8%	-15%[46.1 µM]	-30%	-12%[38.3 µM]	1
O=C(Nc1ccc(C2=NCCN2)cc1)c1ccc(C(=O)Nc2ccc(C3=NCCN3)cc2)c([N+](=O)[O-])c1	.	.	9%	.	.	.
COc1cccc(C(=O)Cn2c(Br)nc3c2c(=O)n(C)c(=O)n3C)c1	0%	4%	-18%[46.1 µM]	-12%	-12%[38.3 µM]	14
COc1ccc(/C=N/NC(=O)C(Cc2c[nH]c3ccccc23)NC(=O)OCC(C)C)cc1[N+](=O)[O-] (stereo not drawn)	13µM*	-6%	-12%[46.1 µM]	-8%	11%[38.3 µM]	3
Cc1cc(C)n(C(=O)CCNC(=O)c2ccccc2Br)n1	-1%	-1%	-6%[46.1 µM]	7.9µM*	-7%[38.3 µM]	-1
Cn1c(-c2cnn(-c3ccccc3)c2-n2cccc2)n[nH]c1=S	22µM*	.	-17%	.	-4%	.
O=C1NC(=S)S/C1=C\c1ccc(SCc2ccco2)o1	0.89µM*	-23%	-29%	7.1µM*	49%	.
CN=c1scc(-c2ccc(Br)cc2)n1C	-7%	10%	-8%[46.1 µM]	-7%	29%[38.3 µM]	11
